The panel holds about 83,000 compounds, 20% with a hit somewhere; the sample as a whole holds those more often.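 Each cell line was grown in a 96-well plate and treated with one concentration of compound for 48 hours. Values below 10 were considered active.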 Values without a mark were called inactive. The source made the active and inactive calls.

These results are taken from PubChem BioAssay (NCI).

Some test systems named below: RPMI-8226 leukemia; OVCAR-8 ovarian; OVCAR-5 ovarian; OVCAR-4 ovarian; SK-OV-3 ovarian; IGROV1 ovarian; OVCAR-3 ovarian; HS 578T breast; NCI/ADR-RES ovarian.
Assay in all cases: NCI-60 one-dose screen, 48 h (100 = growth as untreated, 0 = no growth, -100 = all killed)
What all share (conditions): 10 µM unless noted

Take `Cn1cc(-c2nc(-c3c[nH]c4c(Cl)nccc34)cs2)c2cc(F)ccc21`: the growth with RPMI-8226 leukemia is 90.1%; in the assay on OVCAR-8 ovarian, 89.6%; with OVCAR-5 ovarian, 119%; in the assay on OVCAR-4 ovarian, 88%; in the assay with SK-OV-3 ovarian, 100%; in the assay on IGROV1 ovarian, 117%. Further, the growth was 114% with OVCAR-3 ovarian, 113% in the assay with HS 578T breast and 111% in the assay with NCI/ADR-RES ovarian.

On to `Cc1cc(C(=O)/C=C/c2ccc[nH]2)ccc1-n1ccc(C(F)(F)F)n1`, for which the growth was -40.1% (active) in the assay on RPMI-8226 leukemia; 85.6% in the assay with OVCAR-8 ovarian; 95.8% with OVCAR-5 ovarian; 74.7% with OVCAR-4 ovarian; 129% in the assay with SK-OV-3 ovarian; 92.3% with IGROV1 ovarian. The growth was 4.46% (active) in the assay with OVCAR-3 ovarian, 94.3% in the assay on HS 578T breast and 89.3% in the assay with NCI/ADR-RES ovarian.

As to `COc1ccc(/C=C(\C#N)n2nc3cccc(F)c3n2)cc1`, the growth with RPMI-8226 leukemia is 102%; in the assay on OVCAR-8 ovarian, 100%; with OVCAR-5 ovarian, 108%; in the assay on OVCAR-4 ovarian, 101%; with SK-OV-3 ovarian, 108%; in the assay on IGROV1 ovarian, 96.8%. In addition, the growth is 109% in the assay with OVCAR-3 ovarian, 104% with HS 578T breast and 104% with NCI/ADR-RES ovarian.

For the molecule `CN1CCN(CCNc2nccc(-c3c(-c4cccc(O)c4)nc4sccn34)n2)S1(=O)=O`, the growth with RPMI-8226 leukemia is 48.7%; in the assay on OVCAR-8 ovarian, 73.3%; in the assay with OVCAR-5 ovarian, 68.6%; in the assay on OVCAR-4 ovarian, 77.5%; in the assay with SK-OV-3 ovarian it was 47.1%; in the assay on IGROV1 ovarian, 45.7%. Further, the growth in the assay on OVCAR-3 ovarian was 81.5%; in the assay with HS 578T breast, 76.7%; in the assay with NCI/ADR-RES ovarian, 101%.

As to `CC(=O)[C@H]1CCC/C=C/[C@@H]2C[C@H](O)C[C@H]2[C@H](O)/C=C/C(=O)O1`, the growth was 14.2% in the assay on RPMI-8226 leukemia; 11.3% in the assay with OVCAR-8 ovarian; 32.3% in the assay with OVCAR-5 ovarian; 18.9% in the assay with OVCAR-4 ovarian; 23.9% in the assay with SK-OV-3 ovarian; -5.3% (active) in the assay with IGROV1 ovarian. For the same molecule, the growth was -31.1% (active) with OVCAR-3 ovarian, 36.9% with HS 578T breast and 3.11% (active) in the assay with NCI/ADR-RES ovarian.

As for `O=C(CSc1nc2ccccc2[nH]1)NCc1ccccc1`, the growth in the assay with RPMI-8226 leukemia was 101%; in the assay with OVCAR-8 ovarian, 104%; in the assay on OVCAR-5 ovarian, 95.4%; in the assay with OVCAR-4 ovarian, 97.6%; with SK-OV-3 ovarian, 101%; in the assay with IGROV1 ovarian, 102%. Further, the growth in the assay on OVCAR-3 ovarian is 105%; in the assay with HS 578T breast it was 97.9%.

With `CC(C)(C)[Si](C)(C)OC1[C@@H](O[Si](C)(C)C(C)(C)C)[C@@H](CNC(=O)NC(=O)CCl)O[C@H]1n1cnc2c(NC(=O)Nc3ccccc3)ncnc21` (some centres undefined), the growth was 16.7% with RPMI-8226 leukemia; 1.14% (active) in the assay with OVCAR-8 ovarian; 5.37% (active) in the assay with OVCAR-5 ovarian; -42.3% (active) in the assay with OVCAR-4 ovarian; -92.9% (active) with SK-OV-3 ovarian; -50.4% (active) in the assay on IGROV1 ovarian. The growth is -82.1% (active) with OVCAR-3 ovarian, -4.28% (active) in the assay on HS 578T breast and 20.3% in the assay on NCI/ADR-RES ovarian.

For the molecule `COc1ccccc1/C(C)=N/NC(=O)CSc1nc2ccccc2c(=O)n1Cc1ccc(S(N)(=O)=O)cc1`, the growth in the assay on RPMI-8226 leukemia was 99.5%; in the assay on OVCAR-8 ovarian it was 98.7%; in the assay with OVCAR-5 ovarian, 97.9%; in the assay with OVCAR-4 ovarian it was 94.9%; in the assay on SK-OV-3 ovarian, 115%; in the assay on IGROV1 ovarian, 102%. Further, the growth in the assay with OVCAR-3 ovarian was 108%; with HS 578T breast, 85.4%; in the assay on NCI/ADR-RES ovarian, 99.5%.

Turning to `C/C=C(\C)C(=O)NC1=CC[C@@]2(C)C(=CCC3C2CC[C@@]2(C)C3CC[C@@H]2C(C)N(C)C)C1=O` (some centres undefined), the growth with RPMI-8226 leukemia is 3.85% (active); with OVCAR-8 ovarian, 65.9%; in the assay on OVCAR-5 ovarian, 85.8%; in the assay with OVCAR-4 ovarian, 1.84% (active); with SK-OV-3 ovarian, 114%; in the assay on IGROV1 ovarian, 40.4%. In addition, the growth in the assay on OVCAR-3 ovarian is 29.3%; in the assay on HS 578T breast it was 56.8%; with NCI/ADR-RES ovarian, 55.7%.

As for `COc1cccc(-c2cc(C(=O)Nc3ccc(/C=C/c4ccc(OC5CCN(C)CC5)cc4)cc3)ccc2OC)c1`, the growth in the assay with RPMI-8226 leukemia is -32.7% (active); in the assay on OVCAR-8 ovarian, -38.8% (active); in the assay with OVCAR-5 ovarian it was 25.2%; in the assay with OVCAR-4 ovarian, -56.5% (active); in the assay on SK-OV-3 ovarian it was 109%; in the assay on IGROV1 ovarian, -56.3% (active). For the same molecule, the growth in the assay on OVCAR-3 ovarian was -82.9% (active); in the assay with HS 578T breast, -22.9% (active); with NCI/ADR-RES ovarian, -11.2% (active).

Consider `CCN1C(=O)N(CC)C2Nn3c(s/c(=C\c4ccc(OC)cc4)c3=O)=NC21` (centres undefined), for which the growth with RPMI-8226 leukemia was 69.8%; in the assay with OVCAR-8 ovarian, 67.3%; in the assay on OVCAR-5 ovarian, 83.9%; with OVCAR-4 ovarian it was 63.7%; in the assay with SK-OV-3 ovarian, 62.7%; with IGROV1 ovarian, 54.8%. Further, the growth in the assay with OVCAR-3 ovarian is 19.2%; in the assay on HS 578T breast it was 43.6%.

With `O=C1CC(=O)OC(c2ccc([N+](=O)[O-])cc2)O1`, the growth was 14.1% with RPMI-8226 leukemia; 11.6% with OVCAR-8 ovarian; -3.68% (active) in the assay with OVCAR-5 ovarian; 24.6% with OVCAR-4 ovarian; 89.6% in the assay with SK-OV-3 ovarian; -59.6% (active) in the assay on IGROV1 ovarian. Moreover, the growth in the assay on OVCAR-3 ovarian was -60.6% (active); in the assay on HS 578T breast it was 13.1%; with NCI/ADR-RES ovarian it was -44.3% (active).

As for `CCN(c1ccccc1)S(=O)(=O)c1cc([N+](=O)[O-])ccc1Cl`, the growth was 43.8% in the assay on RPMI-8226 leukemia; 79.8% in the assay on OVCAR-8 ovarian; 67.4% in the assay with OVCAR-5 ovarian; 25.1% with OVCAR-4 ovarian; 55.3% in the assay on SK-OV-3 ovarian; 54% in the assay on IGROV1 ovarian. Besides, the growth in the assay with OVCAR-3 ovarian was 74.7%; in the assay on HS 578T breast it was 82%; in the assay on NCI/ADR-RES ovarian, 42.2%.

In the case of `COC1=CC(=O)c2ccccc2C1=O`, the growth in the assay with RPMI-8226 leukemia was 73%; with OVCAR-8 ovarian it was 65.4%; in the assay with OVCAR-5 ovarian it was 107%; with OVCAR-4 ovarian, 70.4%; with SK-OV-3 ovarian it was 101%; with IGROV1 ovarian, 83.6%. Also, the growth was 24.5% in the assay with OVCAR-3 ovarian, 100% in the assay with HS 578T breast and 60.8% in the assay with NCI/ADR-RES ovarian.

Turning to `Cn1c2ccccc2c2c3c(c4c5ccccc5n(C)c4c21)C(=O)OC3`, the growth in the assay with RPMI-8226 leukemia was 89.9%; in the assay with OVCAR-8 ovarian, 98.6%; in the assay with OVCAR-5 ovarian, 95.9%; with OVCAR-4 ovarian, 96.9%; in the assay with SK-OV-3 ovarian, 100%; in the assay on IGROV1 ovarian, 78%. Also, the growth was 102% in the assay on OVCAR-3 ovarian, 97.4% with HS 578T breast and 95.5% with NCI/ADR-RES ovarian.

As to `CN1C(N2CCN(S(=O)(=O)c3ccccc3)CC2)=NS(=O)(=O)c2ccccc21`, the growth with RPMI-8226 leukemia was 98.4%; in the assay with OVCAR-8 ovarian it was 80%; with OVCAR-5 ovarian it was 97.9%; in the assay with OVCAR-4 ovarian, 111%; in the assay with SK-OV-3 ovarian it was 109%; in the assay on IGROV1 ovarian, -25.4% (active). Moreover, the growth in the assay on OVCAR-3 ovarian was 101%; in the assay on HS 578T breast, 82.5%; with NCI/ADR-RES ovarian it was 99.7%.

As to `Cn1cc(-c2csc(-c3c[nH]c4ccccc34)n2)c2ccnc(Cl)c21`, the growth in the assay on RPMI-8226 leukemia was 53.8%; in the assay on OVCAR-8 ovarian, 78.3%; in the assay on OVCAR-5 ovarian it was 127%; with OVCAR-4 ovarian, 48.5%; with SK-OV-3 ovarian, 93.9%; in the assay on IGROV1 ovarian, 91.8%. Further, the growth is 81% in the assay on OVCAR-3 ovarian, 80.8% in the assay on HS 578T breast and 81.8% in the assay on NCI/ADR-RES ovarian.

As to `CC(=O)c1ccc(NS(=O)(=O)c2cccc(C(=O)Nc3ccc(Br)cc3)c2)cc1`, the growth in the assay with RPMI-8226 leukemia is 22% [25 µM]; with OVCAR-8 ovarian, 67.3% [25 µM]; in the assay on OVCAR-5 ovarian, 89.2% [25 µM]; in the assay on OVCAR-4 ovarian, 63.6% [25 µM]; in the assay on SK-OV-3 ovarian it was 66.5% [25 µM]; in the assay on IGROV1 ovarian, 73.7% [25 µM]. Besides, the figures for the growth with OVCAR-3 ovarian, in the assay on HS 578T breast and in the assay on NCI/ADR-RES ovarian were 70.9% [25 µM], 79.7% [25 µM] and 48% [25 µM], respectively.

As to `Cc1nn(-c2ccccc2)c(Cl)c1/C=N\N=c1/sc2ccccc2n1C`, the growth with RPMI-8226 leukemia was 78.6%; with OVCAR-8 ovarian, 98.2%; with OVCAR-5 ovarian, 92.6%; in the assay on OVCAR-4 ovarian, 117%; in the assay on SK-OV-3 ovarian, 94.7%; in the assay on IGROV1 ovarian it was 96.2%. Besides, the results for the growth with OVCAR-3 ovarian, with HS 578T breast and in the assay on NCI/ADR-RES ovarian were 111%, 104% and 104%, respectively.
